Experimental data: PubChem BioAssay AID1259343 (VanderVen Lab, College of Veterinary Medicine, Cornell …, 2017)
Screen size: about 6,200 compounds; about 2,900 (47%) were called active. The set was probably picked from earlier hits. The list shows a part of the results. A number with no mark means an inactive call. Cut-off read from the data, not from the text of the source: active = inhibition above about 50%; inactive = the rest.

test: Mycobacterium tuberculosis growth inhibition, primary screen (AID 1259343); conditions: inhibition: at 10 µM, active compounds read high; outcome: 10 uM

| SMILES | inhibition |
| --- | --- |
| c1ccc(Sc2c(-c3ccccc3)nc3sccn23)cc1 | 34.5% |
| CC1CCC2(CC1)Oc1ccccc1C1CC(c3ccccc3)=NN12 (configuration not stated) | 55.7% (active) |
| O=C(/C=C/c1ccc(-c2cccc([N+](=O)[O-])c2)o1)N1CCCCC1 | 80.3% (active) |
| Cc1sc(-c2cccc(O)c2)nc1-c1ccccc1 | 23.1% |
| S=c1nc(NC2CC2)c2ccccc2[nH]1 | 85.5% (active) |
| N#Cc1ccc(NCc2cc(Br)ccc2F)cc1 | 88.5% (active) |
| O=C(Nc1ccc(Cl)cc1)N1CCC1c1ccccc1F (configuration not stated) | -6.67% |
| CCN(CC)[P+](N(C)Cc1ccco1)(N(CC)CC)N(CC)CC | 30.8% |
| CCOC(=O)C(=O)N1CCC(CCc2ccccc2)CC1 | 90.7% (active) |
| O=c1[nH]c(CN2CCN(c3cc(=O)n4ccccc4n3)CC2)nc2ccccc12 | 68.5% (active) |
| O=C(NCCCOCc1ccccc1)c1cc(Cl)c[nH]1 | 77.7% (active) |
| COc1ccc(C=C2SC(=S)NC2=O)cc1F | 86.7% (active) |
| O=C(Nc1cccc(-c2cccc(Cl)c2)c1)C1CCN(C(=O)c2csnn2)CC1 | -4.87% |
| Cc1cc(C)c(CNC(=O)c2ccc3ccccc3n2)c(=O)[nH]1 | 70.6% (active) |
| Cc1cc(=O)[nH]c(-n2nc(C)cc2NC(=O)c2cccc3ccccc23)n1 | 101% (active) |
| CCN1CCc2c(sc(NC(=O)c3cccs3)c2-c2nc3ccccc3s2)C1 | 52% (active) |
| O=S(=O)(c1ccc(Cl)s1)N1CCN(c2ccnc3cc(Cl)ccc23)CC1 | 9.81% |
| CC(C)CCCC(C)Nc1ncnc2sccc12 (configuration not stated) | 60.5% (active) |
| Cc1cc(C(=O)Nc2nc(C(C)(C)C)cs2)c(C)o1 | 60.2% (active) |
| O=C1NC(=O)C(=Cc2cccs2)S1 | 42.2% |
| Nc1nnc(SCC(=O)c2ccc(OCc3ccccc3)cc2)s1 | 86.1% (active) |
| CC1CC(C)CN(S(=O)(=O)NCc2cc3ccccc3[nH]2)C1 (configuration not stated) | 27.9% |
| O=S(=O)(CCCOc1ccc2c(c1)OCO2)N1CCCCCC1 | 86% (active) |
| N#Cc1c(N=CN2CCCCCC2)sc2c1CCCC2 | 99% (active) |
| Cc1cccc(OCCCn2c(=O)oc3ccccc32)c1 | -23.7% |

| SMILES | inhibition |
| --- | --- |
| CC(C)c1nc(CS(=O)(=O)c2nc3cc(Cl)ccc3s2)no1 | 64.2% (active) |
| O=[N+]([O-])c1ccccc1NCCNc1cccc2ccccc12 | 26% |
| COc1ccc(-c2coc3c(O)c(OC)ccc3c2=O)cc1 | 67% (active) |
| CN(C)c1ccc(C=NNC2=Nc3cccc4cccc2c34)cc1 | 18.6% |
| COc1ccc(-c2noc(Cc3ccc(F)c(Br)c3)n2)cn1 | 58.1% (active) |
| CC(C)n1ncc2cc(N)cnc21 | 83.8% (active) |
| CN(C1CCCCC1)S(=O)(=O)N1CCCC(c2nc(-c3cccc(F)c3)no2)C1 (configuration not stated) | 33.1% |
| Clc1ccc(-c2nn3c4cc(N5CCNCC5)ccc4nc3c3ccccc23)cc1 | 92.9% (active) |
| Cc1nc(Cc2noc(CC3CC4CCC3C4)n2)no1 (configuration not stated) | 66.8% (active) |
| Cc1cc(=O)[nH]c(-n2nc(C3CC3)cc2NC(=O)c2ccccc2F)n1 | 101% (active) |
| CN(C)Cc1nc(Cl)c2c3c(sc2n1)CCCCC3 | 69.8% (active) |
| COc1ccc(N2C(=O)C3N=NN(Cc4cccc(C)c4)C3C2=O)cc1Cl (configuration not stated) | 79.6% (active) |
| Cc1cc(C(=O)N2CCCC(C(=O)c3ccc(-c4ccccc4)cc3)C2)no1 (configuration not stated) | 79.4% (active) |
| S=C(NNc1ccccc1)NC12CC3CC(CC(C3)C1)C2 | 84.2% (active) |
| COc1cccc(OCc2nc(-c3ccc(Br)o3)no2)c1 | 93.8% (active) |
| COc1cc(OC)nc(Nc2nc(C(N)Cc3ccc(Cl)cc3)cs2)n1 (configuration not stated) | 93.6% (active) |
| COc1ccc([C@@H]2CC(=O)c3c(O)cc(O)cc3O2)cc1O | 67.2% (active) |
| Clc1ccc(-c2noc(COc3ccc4c(c3)OCO4)n2)cc1 | 18.1% |
| CCNC(=S)NN=C(C)c1ccc(Cl)s1 | -2.97% |
| Brc1ccc(Sc2ncnc3sccc23)cc1 | 19.4% |
| CSc1nnc(SCc2ccc([N+](=O)[O-])cc2)s1 | -12.4% |
| CCc1ccc(-c2noc(CSc3nnc(N)s3)n2)cc1 | 12.6% |
| CCOc1ccccc1NC(=O)N1CCN(CCCOC(c2ccc(Cl)cc2)c2ccc(Cl)cc2)CC1 | 16.6% |
| Cc1cccc(OCC(=O)NC(C)c2cc3ccccc3o2)c1C (configuration not stated) | 83.5% (active) |
| O=S(=O)(c1ccc(Cl)s1)N1CCCc2cccc(O)c21 | 43.4% |

| SMILES | inhibition |
| --- | --- |
| CC(NC(=O)CN1CCCCC1)c1ccc(F)cc1F (configuration not stated) | 51.7% (active) |
| CCCc1cc(=O)[nH]c(-n2nc(C)cc2NC(=O)c2cccc(Br)c2)n1 | 101% (active) |
| Cc1ccccc1C1(O)CCN(C(=O)CCC2CCCC2)C1 (configuration not stated) | 68% (active) |
| Cc1ccc(NS(=O)(=O)N2CCCCC2)cc1Cl | 23.6% |
| Cc1ccc(C2=NC(=Cc3ccco3)C(=O)O2)cc1C | -7.96% |
| CCC(C)(C)c1ccc(Oc2ccc(N)cc2)cc1 | 21.9% |
| Fc1ccccc1Cc1noc(CN2CC[C@@H]3CCCC[C@H]3C2)n1 | 74.6% (active) |
| CCNC(=S)N1CCN(S(=O)(=O)c2ccc(Cl)s2)CC1 | 99.5% (active) |
| O=C1C(=Cc2ccc(Br)s2)CCc2ccccc21 | 0.54% |
| C=CCNC(=O)Cn1c(-n2nc(C)cc2C)nc2c(c1=O)CCCC2 | 98% (active) |
| CCc1c(C)nc(-n2nc(C)cc2NC(=O)c2cccc3ccccc23)[nH]c1=O | 100% (active) |
| Nc1cc(Cl)ccc1Oc1ccc(Cl)cc1 | -29.7% |
| Fc1ccc(CC2CCN(Cc3nc(CC4CC4)no3)CC2)cc1 | 83.5% (active) |
| CSc1ccc(NC(=O)CN(C)Cc2ccc3c(c2)OCO3)cc1 | 72.3% (active) |
| Cc1ccc(C(O)c2ncc(-c3ccc(C(F)(F)F)cc3)[nH]2)cc1F (configuration not stated) | 61.8% (active) |
| CCCCN(C)C(=O)c1cc(-c2ccc(C)s2)[nH]n1 | 25.6% |
| O=[N+]([O-])c1cnc(Nc2ccccc2O)c([N+](=O)[O-])c1 | 26.1% |
| O=C(Nc1cccc2cccnc12)N1CCCC1C1CCCC1 (configuration not stated) | 27.2% |
| COc1ccc(C(C)Nc2ccc(C#N)cn2)cc1F (configuration not stated) | 94.3% (active) |
| Clc1ccc(C(c2ccc(Cl)cc2)N2CCNCC2)cc1 | 42.8% |
| Cc1cc(=O)[nH]c(-n2nc(-c3cccs3)cc2NC(=O)CC(C)(C)C)n1 | -0.63% |
| Cc1c(CN(C)Cc2nc(Cc3cccc(C(F)(F)F)c3)no2)[nH]c2ccccc12 | 66.5% (active) |
| Cc1ccc(C2CC2C(=O)NC(C)c2nc(C3CCCC3)no2)s1 (configuration not stated) | 29.8% |
| Oc1ccc(N2CCN(Cc3nc(-c4ccc(C(F)(F)F)cc4)no3)CC2)cc1 | 72.1% (active) |
| COC(=O)c1cc(C=O)c2ccc3ccccc3n12 | 27.1% |

| SMILES | inhibition |
| --- | --- |
| CCCc1cc(=O)[nH]c(-n2nc(C)cc2NC(=O)c2ccc(C)cc2)n1 | 101% (active) |
| Clc1ccc(OCC2CCCNC2)c2ccccc12 (configuration not stated) | 77.8% (active) |
| CN(C(=O)/C=C/c1ccc([N+](=O)[O-])s1)c1ccccc1 | 6.56% |
| O=C(CCC1CCCC1)N1CCc2ccc(O)cc2CC1 | 92.6% (active) |
| O=C(CCN1CCCCC1c1cccnc1)Nc1nc2ccccc2s1 (configuration not stated) | 35.6% |
| CCOC(=O)/C=C/c1c([N+](=O)[O-])sc(Br)c1Br | 103% (active) |
| CCCc1cc(Nc2ccc(NC(C)=O)cc2)n2ncc(-c3ccccc3)c2n1 | -6.07% |
| COC(=O)[C@H]1[C@H]2C[C@@H]3c4[nH]c5cc(OC)ccc5c4CCN3C[C@H]2C[C@@H](OC(=O)c2cc(OC)c(OC)c(OC)c2)[C@@H]1OC | 45.9% |
| CN(Cc1cccc(C#N)c1)C(=O)c1cc2c(s1)CCCCCC2 | 30.1% |
| Nc1c(S(=O)(=O)c2ccccc2)c2nc3ccccc3nc2n1-c1cccc(S(N)(=O)=O)c1 | 19.5% |
| NC(=S)Nc1nc2ccccc2s1 | 89.5% (active) |
| O=C(O)c1cc([N+](=O)[O-])ccc1NCCCc1ccccc1 | -0.63% |
| Cc1cc(=O)[nH]c(-n2nc(-c3cccs3)cc2NC(=O)c2c(F)cccc2Cl)n1 | 99.6% (active) |
| CCCc1cc(=O)[nH]c(-n2nc(C)cc2NC(=O)c2cccc3ccccc23)n1 | 102% (active) |
| CCCCC(CC)CNS(=O)(=O)c1cccc(F)c1 (configuration not stated) | 45.9% |
| NC(=O)CSc1nnc(SCc2ccc(Cl)c(Cl)c2)s1 | 24.1% |
| CCN(CC)S(=O)(=O)c1ccc(C(=O)Nc2nc(-c3ccccc3)cs2)cc1 | 35.8% |
| O=C1c2ccccc2C(=O)c2c1oc1c3c(ccc21)OCN(C1CCCC1)C3 | 99.5% (active) |
| CSc1c(C#N)c(=O)[nH]c2sc(C#N)c(N)c12 | 29.1% |
| COc1ccc(CC(=O)Nc2cc(-c3cccs3)nn2-c2nc(C(C)C)cc(=O)[nH]2)cc1 | 100% (active) |
| CCCCCCCCNC(=O)c1ccc(Br)o1 | 74.9% (active) |
| O=C(O)C1C2C=CC(O2)C1C(=O)NCc1ccccc1Cl (configuration not stated) | 23.3% |
